From PubChem BioAssay (EPA / NIEHS)
“And” between values parts separate entries of the source, which are not always exact repeats. Equal values may be shown once. Some structures have more than one record in an assay (separate samples or runs), and their calls can disagree. The source made the active and inactive calls. Rule for the calls: active = hit-call score of the fitted dose curve at least 0.9, where 1 is the maximum; inactive = score below 0.9.

The compounds below were run on Intercellular Adhesion Molecule 1 (ICAM1), ICAM1 (gene 3383) (assay: BSK_hDFCGF_ICAM1: BioMAP Diversity Plus: hDFCGF Assay for Intercellular Adhesion Molecule 1 (ICAM1) Biomarker Activity (AID 2284287)). Settings: primary human foreskin fibroblasts.
Method: BSK_hDFCGF is a cell-based, multiplexed-readout assay that uses foreskin fibroblast, a human skin primary cell, with measurements taken at 24 hours after chemical dosing in a 96-well plate.BSK_hDFCGF_ICAM1 is an assay component measured in the BSK_hDFCGF assay. It measures ICAM-1 antibody related to regulation of gene expression using ELISA technology.Data from the assay component BSK_hDFCGF_ICAM1 was analyzed at the endpoint, BSK_hDFCGF_ICAM1, in the positive analysis fitting direction relative to DMSO as the negative control and baseline of activity. Using a type of binding reporter, gain or loss-of-signal activity can be used to understand protein changes. To generalize the intended target to other relatable targets, this assay endpoint is annotated to the 'cell adhesion molecules' intended target family, where the subfamily is 'Immunoglobulin CAM'.
The levels of cell surface (or secreted, indicated by the prefix "s") biomarker endpoints were measured by ELISA. Overt cytotoxicity to cells in confluent adherent cultures (all systems other than the BT system) was assessed by measuring total protein levels using sulforhodamine B (SRB) staining in parallel cultures at the time of biomarker measurements, indicated as SRB endpoints. For proliferation assays for adherent cell types, individual cell types are cultured at sub-confluence and relative cell numbers quantified by SRB staining at time points optimized for each system (48 h: 3C and CASM3C systems; 72 h: BT and HDF3CGF systems; 96 h: SAg system). SRB was performed by staining cells with 0.1% SRB after fixation with 10% TCA and reading wells at 560 nm.Viability and proliferation of PBMC (T cells) was quantified by Alamar Blue reduction for the SAg and BT systems. For PBMC viability (referred to as PBMC Cytotoxicity within the assay endpoint names), cells were plated (75,000/well in a 96-well plate) and then chemical samples added for 1 h before addition of activators, SEB and TSST-1 (20 ng/mL final concentration each). Cells were incubated for 90 h. Then, Alamar Blue (20 uL/well) (Invitrogen, Cat DAL1100) was added for 6 h, and the plates were read with a fluorescence microplate reader at 546/580 nm (excitation/emission). For PBMC proliferation, cells were plated and activated as above but incubated for only 16 h prior to addition of Alamar Blue. Plates were read after 6 h.

Structure (SMILES) | outcome | AC50
O=P(O)(O)OCCC(F)(F)C(F)(F)C(F)(F)C(F)(F)C(F)(F)C(F)(F)F | inactive | –
Cc1ccc(S(=O)(=O)OCC(F)(F)C(F)(F)C(F)(F)C(F)(F)C(F)(F)C(F)F)cc1 | inactive | –
FC1CC(F)(F)C(F)(F)C1(F)F (stereo not given) | inactive | –
O=C(O)C(F)(OC(F)(F)C(F)(OC(F)(F)C(F)(OC(F)(F)C(F)(F)C(F)(F)F)C(F)(F)F)C(F)(F)F)C(F)(F)F (stereo not given) | inactive | –
CC(C)(C)C(=O)CC(=O)C(F)(F)C(F)(F)C(F)(F)F | inactive | –
FC(F)(F)C(F)(F)C(F)(F)C(F)(F)C(F)(F)C(F)(F)C(F)(F)Br | inactive | –
FC(F)(F)C(F)(F)C(F)(F)C(F)(F)C(F)(F)C(F)(F)C(F)(F)C(F)(F)F | inactive | –
NC(=O)C(F)(F)C(F)(F)C(F)(F)C(F)(F)F | inactive | –
C=CC(F)(F)C(F)(F)C(F)(F)C(F)(F)C(F)(F)C(F)(F)C(F)(F)C(F)(F)C=C | inactive | –
FC(F)(F)C(F)(F)C(F)(F)C(F)(F)C(F)(F)C(F)(F)C(F)(F)I | inactive | –
OCCCC(F)(F)C(F)(F)C(F)(F)F | inactive | –
O=S(=O)(OCCOC(F)(F)F)C(F)(F)F | inactive | –
O=C(O)C(F)(F)C(F)(F)C(F)(F)F | inactive | –
C=CC(=O)OCC(F)(F)C(F)(F)C(F)(F)C(F)(F)C(F)(F)C(F)(F)C(F)(F)F | inactive | –
O=C(O)C(F)(F)C(F)(F)C(F)(F)C(F)(F)C(F)(F)C(F)(F)C(F)(F)C(F)(F)C(F)(F)C(F)(F)C(F)(F)C(F)(F)C(F)(F)F | inactive | –
CCCCCCOC(=O)c1ccccc1O | – | 37.9 µM (active) and 29.9 µM (active)
C=C(C)C(=O)OCC(F)(F)C(F)(F)C(F)(F)F | inactive | –
O=C(O)C(F)(F)C(F)(F)C(F)(F)C(F)(F)C(F)(F)C(F)(F)C(F)(F)C(F)(F)C(F)(F)C(F)F | inactive | 14.5 µM (active)
C=CC(=O)OCC(F)(F)C(F)(F)C(F)(F)C(F)(F)COC(=O)C=C | – | 10.6 µM (active) and 10.3 µM (active)

Structure (SMILES) | outcome | AC50
C=CC(F)(F)C(F)(F)C(F)(F)C(F)(F)C(F)(F)C(F)(F)C(F)(F)C(F)(F)F | inactive | –
FC(F)(F)C(F)(F)C(F)(F)C(F)(F)C(F)(F)C(F)(F)CC1CO1 (stereo not given) | inactive | –
FC(F)(F)C(F)(F)C(F)(F)C(F)(F)CCI | inactive | –
FC(F)(F)C(F)(F)CNCC(F)(F)C(F)(F)F | inactive | –
OCCCC(F)(F)C(F)(F)C(F)(F)C(F)(F)C(F)(F)C(F)(F)C(F)(F)F | – | 18.3 µM (active) and 20.1 µM (active)
O=C(O)C(F)(F)C(F)(F)C(F)(F)C(F)(F)F | inactive | –
O=C(O)C(F)(F)C(F)(F)C(F)F | inactive | –
OCC(F)(F)C(F)(F)C(F)(F)C(F)(F)C(F)(F)C(F)(F)F | inactive | –
FC(F)(Br)C(F)(F)C(F)(F)C(F)(F)C(F)(F)C(F)(F)Br | inactive | –
O=C(CC(=O)C(F)(F)C(F)(F)F)C(F)(F)F | inactive | –
C=C(C)C(=O)OCC(F)(F)C(F)(F)C(F)(F)C(F)(F)C(F)(F)C(F)(F)C(F)(F)F | inactive | –
O=C(O)C(F)(F)C(F)(F)C(F)(F)C(F)(F)C(F)(F)C(F)(F)C(F)(F)C(F)(F)C(F)(F)C(F)(F)C(F)(F)C(F)(F)F | inactive | 8.71 µM (active)
FC(F)(F)C(F)(F)C(F)(F)C(F)(F)C(F)(F)C(F)(F)C(F)(F)C(F)(F)CCS | inactive | –
O=C(O)C(F)(F)C(F)(F)F | inactive | –
COC(=O)CCC(F)(F)C(F)(F)C(F)(F)C(F)(F)F | inactive | –
FC(F)(F)C(F)(F)C(F)(F)C(F)(F)C(F)(F)CCI | inactive | –
OCC(F)(F)C(F)(F)C(F)(F)F | inactive | –
CCCCCCCCC(F)(F)C(F)(F)C(F)(F)C(F)(F)C(F)(F)C(F)(F)F | inactive | –
OCC(F)(F)C(F)(F)C(F)(F)C(F)(F)C(F)(F)C(F)F | inactive | –
